This note sets out measurements from PubChem BioAssay AID743397 (Broad Institute, 2014).

Out of some 340,000 compounds screened, about 330 (0.097%) were called active. Only a selection was taken, and actives are over-represented in it overall. Values without a mark were called inactive.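 Rule for the calls: active = mean replicate inhibition of at least 30% and at least 1% of replicates passing that level; inconclusive = only one of the two criteria is met; inactive = neither criterion is met.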

This assay relates to Voltage-dependent L-type calcium channel subunit alpha-1D (CaV1.3) ICDI/IQ interaction. As to the kind of experiment: Primary screen for inhibitors of IQ motif and Ca2+-dependent inactivation inhibitor domain binding in CACNA1D, Förster resonance energy transfer in living cells, single-concentration test (AID 743397).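 Note: 0% = median of the neutral control wells.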 The settings on record: HEK cells, CFP/YFP FRET ICDI-IQ, plate reader, 10 min; at 12.3 µM; active compounds read high; percent FRET-ratio fall versus neutral wells.
For orientation: inhibition means the relative decrease from the control value, in per cent. As to `C=CCN=C1NC(c2cccc(C(F)(F)F)c2)C(C(=O)OC)=C(C)N1C` (stereo unspecified), the inhibition is -4.33%.

Consider `CC1CCN(C(=O)c2ncn3c2C(=O)N[C@@H](C)C3)CC1`, for which the inhibition is -3.16%.

In the case of `COC(=O)N1Cc2ccnnc2CC1c1ccccc1Br` (stereo unspecified), the inhibition was -4.44%.

`CCN(CC)CCOCCOc1ccc(Cl)c2ccccc12`: the inhibition was -5.65%.

Consider `Cc1cc2c(nc1C)CCCN2C`, for which the inhibition was -4.25%.

As for `COC(=O)Nc1nc2ccc(C(=O)C3CC3)cc2[nH]1`, the inhibition is -11.2%.

Consider `CCc1cccc(OC2OC(CO)C(O)C(O)C2NC(C)=O)c1` (stereo unspecified), for which the inhibition was 107% (active).

Consider `O=C(Nc1ccc(C(F)(F)F)cc1)c1cccc(-n2cnnn2)c1`, for which the inhibition is -5.18%.

Turning to `O=C(N[C@H](Cc1ccccc1)C(=O)N1CCCN(Cc2cccs2)CC1)[C@H]1O[C@@H](n2ccc(=O)[nH]c2=O)[C@H](O)[C@@H]1O`, the inhibition was -3.41%.

As for `COC(=O)C1=C(C)N(Cc2cccc(C(F)(F)F)c2)C(=NCc2ccccc2)NC1c1ccc(Cl)cc1` (stereo unspecified), the inhibition was -3.3%.

On to `CC(C)(C)c1ccc(S(=O)(=O)NCC2CCN(C(=O)C(=O)c3cc4ccccc4o3)CC2)cc1`, for which the inhibition was -8.19%.

Take `CCCCC[C@H](C)N1C[C@@H](COCc2ccccc2)Oc2cc(N3CC[C@@H](N(C)C)C3)ccc2S1(=O)=O`: the inhibition was -7.78%.

For the molecule `CCOC(=O)C1=C(C(=O)OCC)C2N(Cc3ccc(C#N)cc3)c3ccccc3[C@@]23C[C@@H](C(=O)OC)N(S(=O)(=O)c2ccc(F)cc2)C3=N1` (stereo partly specified), the inhibition is -8.5%.

As to `Cc1cc(OC(=O)NCCc2ccc(F)cc2)ccc1F`, the inhibition is -6.4%.

As to `CNC(=S)NNC(=O)c1ccc(N(C)C)cc1`, the inhibition is -4.61%.

On to `Cc1nc2ccccc2c2oc(C(=O)NCCCN3CCC(C)CC3)cc12`, for which the inhibition is 61.5% (active).

With `CCCCCCCCCOC1OC(CO)C(O)C(O)C1NC(C)=O` (stereo unspecified), the inhibition was -5.79%.

Regarding `COC(=O)[C@]12C[C@H](CC(=O)NCCC(C)C)C(=O)N(CCc3ccc(OC)c(OC)c3)C1=C[C@H](C(C)(C)C)O[C@@H]2C`, the inhibition was -8.8%.

For the molecule `CCN1C(=O)N[C@@H]2C[C@H](C(=O)N3CCCC3)[C@H](C)[C@H](c3ccccc3)C[C@@H]21`, the inhibition is -3.87%.

For the molecule `COc1ccccc1-c1ccc([C@@H]2C[C@H]3[C@H](CON3C)CN2S(=O)(=O)c2cc(Cl)cc(Cl)c2)cc1`, the inhibition is -4.02%.

Regarding `C=CC[C@]12C[C@@]3(O[C@H](c4ccc(C(F)(F)F)cc4)N=C3C[C@H](c3ccc(OC)cc3)[C@H]1C)N(C1CCN(Cc3ccccc3)CC1)C2=O`, the inhibition was -3.62%.

Turning to `Nc1ncnc2c1ncn2[C@@H]1O[C@H](C(=O)N[C@@H](CCc2ccccc2)C(=O)N2CCCN(Cc3cccs3)CC2)[C@@H](O)[C@H]1O`, the inhibition is -9.97%.

For the molecule `CC(C)CNc1cccc2c1S(=O)(=O)N[C@H](CC(C)C)CO2`, the inhibition is -5.08%.

With `CCCN1C(=O)c2[nH]nc(-c3ccccc3)c2C1c1ccccc1` (stereo unspecified), the inhibition is -3.81%.

Take `CC(=O)N1C[C@@H](CO)[C@@H](N(C)C(=O)C(C)(C)C)C[C@H]1c1ccccc1Br`: the inhibition is -3.95%.

As to `COC(=O)[C@]12C[C@H](CC(=O)NCc3ccc(C)o3)C(=O)N(CCC3=CCCCC3)C1=C[C@H](C(C)(C)C)O[C@@H]2C`, the inhibition was -11.3%.

As for `COC(=O)c1cc2c(c3c4ccccc4n(S(=O)(=O)c4cccc(C)c4)c13)C(=O)N(Cc1ccccc1)C2`, the inhibition was -4.46%.

As for `Cc1nc2c(OCc3ccc(Cl)cc3Cl)cccn2c1N(C)CC1CC1`, the inhibition is -6.39%.

On to `C[C@H]1CN([C@@H](C)CO)C(=O)CCCn2nncc2CO[C@@H]1CN(C)C(=O)Nc1ccc(N2CCN(C)CC2)cc1`, for which the inhibition is -5.58%.

For `O=C1[C@@H](c2ccccc2)[C@@H](c2ccccc2)N1c1ccccc1`, the inhibition is -7.31%.

Take `C[C@H](O)[C@@H]1C(=O)N2CCc3c([nH]c4c(-c5ccc6c(c5)OCO6)cccc34)[C@@H]2C[C@@H]1N(C)C(=O)c1ccco1`: the inhibition was -4.05%.

Take `CCCCCCCCN1C(=O)[C@@H](CC(=O)N2CCN(C(=O)OCC)CC2)C[C@@]2(C(=O)OC)C1=C[C@H](C1CCCC1)O[C@@H]2C`: the inhibition is -9.25%.

As to `CCCCCCCCN1C(=O)[C@@H](CC(=O)NCc2ccc(C)o2)C[C@@]2(C(=O)OC)C1=C[C@H](C(C)(C)C)O[C@@H]2C`, the inhibition was -10.3%.

On to `N#Cc1c(N)sc2c1CCN(C(=O)OCc1ccccc1)C2`, for which the inhibition was -7.05%.

For `CC1CCN(CCCn2c(SCC(=O)NC3CCCC3)nc3ccccc3c2=O)CC1`, the inhibition was -1.93%.

Consider `C[C@H](CO)N1C[C@H](C)[C@@H](CN(C)C(=O)Nc2ccccc2F)OCc2cn(nn2)CCCC1=O`, for which the inhibition is -4.14%.

On to `COC(=O)[C@@]12C[C@@H](CC(=O)NCCCCc3ccccc3)C(=O)N(CCc3ccc(OC)c(OC)c3)C1=CCC(C)(C)C2`, for which the inhibition is -8.1%.

Consider `COc1ccccc1Cc1c(-c2ccc(F)cc2)nc2ccc(C)cn12`, for which the inhibition is -8.77%.

Consider `Nc1ncnc2c1ncn2[C@@H]1O[C@H](C(=O)N[C@@H](CCc2ccccc2)C(=O)NCC(=O)N2CCOCC2)[C@@H](O)[C@H]1O`, for which the inhibition was -4.61%.

For `COCCCn1c(C(=O)NC2CCCCC2)cc2c(=O)n3cccc(C)c3nc21`, the inhibition is -7.34%.

For the molecule `COC(=O)C(C(=O)OC)c1ccccc1NS(=O)(=O)c1cccc2ccccc12`, the inhibition is -10.7%.

As to `CCOC(=O)c1cccc(NC(=O)C2CCCN(S(=O)(=O)c3cnc[nH]3)C2)c1` (stereo unspecified), the inhibition was -9.58%.

For the molecule `Cc1cccc(/C(N)=N/OC(=O)c2ccccc2Cl)c1`, the inhibition was 1.19%.

Regarding `COC(=O)[C@@]12C[C@@H](CC(=O)N3CCC(c4ccccc4)CC3)C(=O)N(Cc3ccccc3)C1=CCC(C)(C)C2`, the inhibition was -9.64%.

Turning to `c1ccc(-c2ccc(OCCN3CCOCC3)cc2)cc1`, the inhibition is -9.07%.

For the molecule `CC(=NNC(N)=O)c1ccc(Cl)c(-n2cccc2)c1`, the inhibition is -7.9%.
